Test systems include HCT-15 colon; HT29 colon; SNB-75 CNS; SNB-19 CNS; U251 CNS; PC-3 prostate; SK-MEL-5 melanoma; UACC-62 melanoma; LOX IMVI melanoma; SK-MEL-28 melanoma.
What all share (test): NCI-60 one-dose screen, 48 h (100 = growth as untreated, 0 = no growth, -100 = all killed)
Conditions in all cases: 10 µM unless noted

About 83,000 compounds went through this panel and 20% of them were active in at least one assay; those are over-represented in the sample as a whole.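 The endpoint reported here, percent growth, reads 100 for growth as untreated, 0 for no net growth and -100 for all cells dead.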 Values without a mark were called inactive. The source made the active and inactive calls. How the source made its calls: active means growth percent below 10; inactive means the rest.

Take `CNC(=O)c1cc(Oc2ccc3nc(NC(=O)Nc4cc(C(F)(F)F)cc(C(F)(F)F)c4)sc3c2)ccn1`: the growth in the assay with HCT-15 colon was -4.69% (active); with HT29 colon, -71.3% (active); in the assay with SNB-75 CNS, -71.3% (active); with SNB-19 CNS, 2.44% (active); in the assay with U251 CNS it was -81.8% (active); with PC-3 prostate, -38.9% (active). Moreover, the growth with SK-MEL-5 melanoma was -47.6% (active); in the assay on UACC-62 melanoma it was -63.3% (active); in the assay with LOX IMVI melanoma, -87.5% (active); with SK-MEL-28 melanoma it was -71% (active).

With `CN1C[C@@H](c2ccc(Cl)cc2)[C@]2(NC(=S)N(c3ccc(F)c(Cl)c3)C2=O)[C@@]12C(=O)NC1C=CC(Cl)=C[C@H]12` (stereo not given in full), the growth in the assay on HCT-15 colon was 48.5%; in the assay with HT29 colon, 33.4%; in the assay with SNB-75 CNS, 53.2%; in the assay on SNB-19 CNS, 47.2%; with U251 CNS, 59.9%; in the assay on PC-3 prostate it was 8.42% (active). In addition, the growth is 44.5% with SK-MEL-5 melanoma, 55.7% in the assay with UACC-62 melanoma, 43.5% in the assay on LOX IMVI melanoma and 72.6% in the assay on SK-MEL-28 melanoma.

Take `COc1ccc(-c2nc3ncccn3c2/C=C/C(=O)c2cc(OC)c(OC)c(OC)c2)cc1`: the growth is 9.73% (active) in the assay with HCT-15 colon; 6.11% (active) with HT29 colon; 9.26% (active) in the assay on SNB-75 CNS; 10.9% in the assay on SNB-19 CNS; -16.8% (active) in the assay on U251 CNS; 19% with PC-3 prostate. Further, the growth with SK-MEL-5 melanoma is -83.2% (active); with UACC-62 melanoma, -17% (active); in the assay with LOX IMVI melanoma, 0.0444% (active); in the assay on SK-MEL-28 melanoma, -47.4% (active).

For the compound `O=C(O)CC1Sc2ccccc2NC1=O` (stereo not given), the growth in the assay on HCT-15 colon was 109%; with HT29 colon it was 129%; with SNB-75 CNS, 94%; in the assay on SNB-19 CNS, 108%; with U251 CNS, 103%; in the assay on PC-3 prostate, 92.1%. For the same compound, the growth in the assay on SK-MEL-5 melanoma is 175%; with UACC-62 melanoma it was 105%; with LOX IMVI melanoma it was 96.4%; in the assay with SK-MEL-28 melanoma it was 126%.

As for `Cc1[nH]c(-c2nc3ccccc3[nH]2)c(C)c1C(=O)N1CCc2sccc2C1`, the growth in the assay with HCT-15 colon is 90%; in the assay on HT29 colon, 96%; in the assay on SNB-75 CNS, 78.6%; in the assay with SNB-19 CNS, 89.4%; with U251 CNS, 97.9%; with PC-3 prostate, 87.3%. For the same compound, the growth with SK-MEL-5 melanoma was 88.8%; in the assay on UACC-62 melanoma, 87.8%; in the assay with LOX IMVI melanoma it was 93.3%; in the assay with SK-MEL-28 melanoma, 94.5%.

Consider `COc1ccc(CN2C(=O)/C(=C\c3cc(OC)c(OC)c(OC)c3)c3ccccc32)cc1`, for which the growth is -55.8% (active) in the assay on HCT-15 colon; 0.194% (active) with HT29 colon; 8.57% (active) in the assay on SNB-75 CNS; 60.3% with SNB-19 CNS; -73.6% (active) with U251 CNS; 10.9% in the assay with PC-3 prostate. The growth in the assay on SK-MEL-5 melanoma was -25.1% (active); in the assay with UACC-62 melanoma, -8.88% (active); in the assay with LOX IMVI melanoma it was -76% (active); in the assay with SK-MEL-28 melanoma, -34.9% (active).

On to `COc1cccc(CCC2CCCN(c3cc(C)nc(N)n3)C2)c1` (stereo not given), for which the growth in the assay with HCT-15 colon is 21.9%; in the assay on HT29 colon, 4.64% (active); in the assay on SNB-75 CNS, 25.9%; in the assay on SNB-19 CNS, 23.8%; in the assay with U251 CNS, 15%; in the assay on PC-3 prostate, 20.2%. The growth was 18.2% in the assay on SK-MEL-5 melanoma, 29.3% with UACC-62 melanoma, 17% with LOX IMVI melanoma and 50.2% with SK-MEL-28 melanoma.

Take `C=CC(=O)N[C@@H](Cc1ccc(-c2cc(Cl)cc(Cl)c2)cc1)[C@@H](O)[C@H](O)C(=O)O`: the growth was 104% in the assay on HCT-15 colon; 87.9% with HT29 colon; 104% with SNB-75 CNS; 98.1% with SNB-19 CNS; 92.1% with U251 CNS; 89.4% in the assay on PC-3 prostate. The growth was 99.3% with SK-MEL-5 melanoma, 89.3% in the assay with UACC-62 melanoma, 98.4% with LOX IMVI melanoma and 107% with SK-MEL-28 melanoma.

For the compound `CC(C)n1nc(C#Cc2cccc(NC(=O)c3cccc(C(F)(F)F)c3)c2)c2c(N)ncnc21`, the growth in the assay on HCT-15 colon is -3.07% (active); in the assay on HT29 colon, -11.7% (active); with SNB-75 CNS it was -66.2% (active); in the assay on SNB-19 CNS, 5.79% (active); with U251 CNS, 2.84% (active); in the assay with PC-3 prostate it was 16.4%. Also, the growth in the assay on SK-MEL-5 melanoma was -61.4% (active); with UACC-62 melanoma it was -56.1% (active); in the assay with LOX IMVI melanoma, -91.8% (active); in the assay on SK-MEL-28 melanoma, -27.9% (active).

In the case of `C[C@H]1[C@H]2C3=CC[C@@H]4[C@@]5(C)C/C(=C/c6ccncc6)C(=O)C(C)(C)[C@@H]5CC[C@@]4(C)[C@]3(C)CC[C@@]2(C(=O)N2CCN(C)CC2)CC[C@@H]1C`, the growth in the assay on HCT-15 colon is 66%; in the assay with HT29 colon, 46.9%; in the assay on SNB-75 CNS, 76.3%; in the assay on SNB-19 CNS, 78.2%; with U251 CNS it was 68.8%; with PC-3 prostate it was 33.9%. Further, the growth with SK-MEL-5 melanoma was 87.7%; in the assay with UACC-62 melanoma, 80.2%; in the assay with LOX IMVI melanoma, 84.3%; in the assay with SK-MEL-28 melanoma, 101%.

Take `O=c1oc2ccc(Cl)cc2cc1-c1cs/c(=N/N=C\c2ccc(Cl)cc2)n1/N=C/c1ccc(Cl)cc1`: the growth with HCT-15 colon was 105%; in the assay with HT29 colon, 91.8%; in the assay with SNB-75 CNS, 123%; with SNB-19 CNS, 98.4%; in the assay with U251 CNS it was 102%; in the assay on PC-3 prostate it was 99.4%. Moreover, the growth in the assay with SK-MEL-5 melanoma is 104%; in the assay with UACC-62 melanoma it was 93.8%; in the assay with LOX IMVI melanoma, 110%; in the assay with SK-MEL-28 melanoma, 110%.

On to `COc1ccc(-n2nnc(C(=O)NCCc3c[nH]c4ccc(F)cc34)c2C)cc1`, for which the growth was 104% with HCT-15 colon; 86.4% with HT29 colon; 93.7% with SNB-75 CNS; 105% in the assay on SNB-19 CNS; 92.4% in the assay with U251 CNS; 87.4% with PC-3 prostate. The growth with SK-MEL-5 melanoma was 102%; with UACC-62 melanoma, 98.4%; in the assay on LOX IMVI melanoma, 98.6%; in the assay with SK-MEL-28 melanoma, 109%.

On to `CCOc1ccc2nc(-c3cccc(OCC(=O)NC(C)C)c3)nc(Nc3ccc(-c4cn[nH]c4)cc3)c2c1`, for which the growth is 30.8% in the assay with HCT-15 colon; -27.6% (active) with HT29 colon; -62% (active) in the assay on SNB-75 CNS; 19.4% with SNB-19 CNS; -33.8% (active) in the assay with U251 CNS; 0.124% (active) with PC-3 prostate. The growth with SK-MEL-5 melanoma was -81.1% (active); in the assay on UACC-62 melanoma, -6.26% (active); in the assay with LOX IMVI melanoma it was -10.8% (active); in the assay with SK-MEL-28 melanoma it was -71.4% (active).

Source of the values: PubChem BioAssay (NCI).
